# The campaign covered roughly 310,000 compounds. About 14,000 (4.5%) showed an effect of 50% or more. Effects have a minus sign here. The full list was thinned out, with strong results kept by preference.
# Biological target: human ether-à-go-go-related gene (hERG) potassium channel (human, UniProt Q12809)
# Test: primary screen, population patch clamp on CHO cells stably expressing hERG; higher = less effect of the substance
# 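Further: peak tail current of the secondary pulse compared with the same well before compound.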
# human ether-à-go-go-related gene (hERG) potassium channel, sequence (Q12809 whole entry, looked up): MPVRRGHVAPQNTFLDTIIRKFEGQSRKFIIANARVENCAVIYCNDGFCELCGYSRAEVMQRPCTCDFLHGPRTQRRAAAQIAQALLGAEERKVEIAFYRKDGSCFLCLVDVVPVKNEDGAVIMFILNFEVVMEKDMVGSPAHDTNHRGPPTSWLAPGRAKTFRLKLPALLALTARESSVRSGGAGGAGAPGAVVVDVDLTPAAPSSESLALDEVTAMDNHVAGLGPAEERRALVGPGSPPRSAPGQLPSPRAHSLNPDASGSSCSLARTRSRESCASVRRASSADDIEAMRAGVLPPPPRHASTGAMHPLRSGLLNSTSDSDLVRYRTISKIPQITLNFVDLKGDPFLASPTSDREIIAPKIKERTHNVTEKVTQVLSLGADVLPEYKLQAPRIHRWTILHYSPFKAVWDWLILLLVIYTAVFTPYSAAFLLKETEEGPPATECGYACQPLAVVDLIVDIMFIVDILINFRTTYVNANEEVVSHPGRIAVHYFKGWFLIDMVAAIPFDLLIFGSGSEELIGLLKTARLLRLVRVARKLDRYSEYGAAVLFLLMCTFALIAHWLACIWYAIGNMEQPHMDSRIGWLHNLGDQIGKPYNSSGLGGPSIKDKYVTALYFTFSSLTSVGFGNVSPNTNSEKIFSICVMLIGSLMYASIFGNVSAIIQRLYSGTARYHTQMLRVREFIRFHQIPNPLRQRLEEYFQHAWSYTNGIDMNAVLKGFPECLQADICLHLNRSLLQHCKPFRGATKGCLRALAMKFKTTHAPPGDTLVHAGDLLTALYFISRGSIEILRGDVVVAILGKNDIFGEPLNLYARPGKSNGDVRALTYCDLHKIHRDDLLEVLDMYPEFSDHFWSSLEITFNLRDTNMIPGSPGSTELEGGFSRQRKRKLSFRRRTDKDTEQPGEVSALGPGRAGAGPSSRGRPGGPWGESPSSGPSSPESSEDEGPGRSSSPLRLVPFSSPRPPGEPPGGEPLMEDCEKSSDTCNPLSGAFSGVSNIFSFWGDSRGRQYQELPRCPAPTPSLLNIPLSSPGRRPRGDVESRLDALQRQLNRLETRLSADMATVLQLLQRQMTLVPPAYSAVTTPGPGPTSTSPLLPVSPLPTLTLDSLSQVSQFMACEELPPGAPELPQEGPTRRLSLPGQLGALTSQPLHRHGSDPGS
row,Structure (SMILES),"hERG current change (%, negative = inhibition) at 10uM [%]"
1,COc1cc(NC(=O)CSc2c3c(nc4ccccc24)CCC3)cc(OC)c1OC,-7.51
2,Oc1cccc2nc3ccccc3nc12,2.6
3,CC(=O)OC1N=C(c2ccc(Cl)cc2)c2cc(Br)ccc2NC1=O (centres unmarked),-55
4,O=C(CN1C2CCCC1CC(NC(=O)c1ccccc1)C2)NC1CC1 (centres unmarked),26.9
5,CC(Oc1cccc(Cl)c1)C(=O)Nc1nc(-c2ccccn2)cs1 (centres unmarked),4.19
6,CCNC(=O)CSc1nnc(-c2cccc(S(=O)(=O)N(CC)CC)c2)n1CCc1ccccc1,-9.82
7,Cn1c(N/N=C/c2c[nH]c3ccccc23)nc2ccccc21,-46.7
8,Nc1c(-c2ccccc2Cl)cnn1-c1cccc([N+](=O)[O-])c1,-49.4
9,Cc1ccc(C(=O)NC2CCN(C(=O)Nc3ccc(F)cc3)CC2)cc1,1.24
10,O=C(CCCN1C(=O)c2ccccc2C1=O)NCc1ccco1,6.15
11,COc1ccc(CCC(=O)N2CC(C)OC(C)C2)cc1 (centres unmarked),5.02
12,C=CCNC(=O)C12CC3(C)CC(C)(CC(C)(C3)C1)C2,-11.8
13,Cc1cc(C(=O)OCC(=O)c2ccc3c(c2)NC(=O)CO3)c2ccccc2n1,18.8
14,Cc1c(CCC(=O)NCCCn2ccnc2)c(=O)oc2cc3occ(C(C)(C)C)c3cc12,-77.7
15,COc1ccccc1C1N(c2cc(Cl)ccc2OC)C(=O)C2CCCN21 (centres unmarked),1.23
16,COCCn1c(SCC(=O)Nc2ccc(C(C)=O)cc2)nc2c([nH]c3ccccc32)c1=O,1.97
17,COc1ccc(CN2CCSCC2)cc1O,14.4
18,O=C1Nc2ccc(S(=O)(=O)N3CCCC3)c3cccc1c23,-7.57
19,Cc1ccc2oc(=O)c3cnn(CC(=O)N(CCN(C)C)Cc4ccco4)c3c2c1,-25.7
20,COc1ccccc1NC(=O)Cn1nc(-c2ccncc2)nc1SCC(=O)NC1CCCC1,-20.2
21,CCOc1ccccc1C(c1c(O)nc(SC)[nH]c1=O)c1c(O)nc(SC)[nH]c1=O,5.67

row,Structure (SMILES),"hERG current change (%, negative = inhibition) at 10uM [%]"
1,Cc1cc(C)nc(N(C#N)Cc2ccccc2C)n1,-51.4
2,COc1ccc(C(=O)NC2CCN(C(=S)Nc3cccc(C)c3C)CC2)cc1,0.204
3,CCn1c(SCc2ccc(C)cc2)nnc1C1CCN(S(=O)(=O)c2ccc(OC)cc2)CC1,-64.5
4,Cc1cc(Nc2ccc3c(c2)OCCO3)n2ncnc2n1,-42.7
5,CN(CCCC(=O)NCc1ccccc1)S(=O)(=O)c1ccc([N+](=O)[O-])cc1,-65.6
6,CC[n+]1c(C)sc2cc(C)ccc21.[I-],15
7,CCN(CC)C(=O)c1ccc(NC(=O)c2ccc(N3CCCC3=O)cc2)cc1,5.47
8,COc1cccc(NC(=O)Cc2nnc(SCC(=O)NC(C)c3ccccc3)n2C)c1 (centres unmarked),15.1
9,COc1ccccc1C(=O)Nc1cc(C)ccc1NC(=O)c1ccco1,-44.4
10,Cc1cccc(CSc2nnc(-c3ccccn3)n2N)c1,2.88
11,O=C(NC1CC1)c1ccc2c3c(cccc13)CC2,-2.52
12,COc1ccc(NC(=O)CN(C)CC(=O)Nc2ccc(N3CCOCC3)cc2)c([N+](=O)[O-])c1,-26.2
13,COc1cc2c(cc1OC)CN(C(=O)CCNS(=O)(=O)c1ccc(Br)cc1)CC2,-36.8
14,CN(C)CCCN=Cc1c(-c2ccccc2)[nH]n(-c2nc3ccccc3s2)c1=O,-71
15,Fc1ccccc1-c1nc(NCCCN2CCOCC2)c2ccccc2n1,-45.9
16,CCSc1nsc(SCC)c1C(N)=O,7.66
17,COc1ccc(C(=O)Nc2nc(CC(=O)NCCc3ccccc3OC)cs2)cc1,-6.94
18,CCC(C)N=Cc1c(Nc2ccccc2)nc2c(C)cccn2c1=O (centres unmarked),17.6
19,Cc1ccc(CNC(=O)Cn2cccc2C(=O)c2ccccc2)cc1,1.89
20,O=C(NC1CCN(Cc2ccc(Cl)cc2Cl)CC1)c1ccccc1,-53.9
